Reference: the supplement of paper PMC10338343
± gives the standard deviation.

Test system: MILI (PIWIL2) piRISC loaded with piRNA #1 (26 nt)
Experiment: pre-steady-state target cleavage rate (min^-1); guide: piRNA #1 5'p-UGAGGUAGUAGGUUGUAUAGUAUCCA; MIWI and MILI are mouse PIWI proteins and EfPiwi is from a freshwater sponge; tags in brackets are library labels; higher = faster piRNA-guided slicing of the target
Conditions: auxiliary factor: 500 nM mouse GTSF1
Summary of the method: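 Three pooled Cleave-'n-Seq trials supplied the data, with k3 capped at 0.0001 min^-1. In each, […] transcribed, DNA-blocked target RNA library and 1 nM active affinity-purified piRISC with one synthetic guide reacted in HEPES–potassium acetate buffer at 33 °C for 0–8 or 0–960 min, with or without 500 nM GTSF1 partner protein. Uncleaved targets were sequenced and normalised to depth and to weakly complementary targets. A burst-and-steady-state fit provided the pre-steady-state cleavage rate.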
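Further: 1 nM active piRISC with 0.1 nM target library at 33 °C single turnover.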

Row | Sequence | pre-steady-state target cleavage rate
1 | GGAGACCUUACUAUUCAACCAACUACCUCA | 0.00367 ± 0.0028
2 | GGAGACCUAUGAUAUCUACCUACUACCUGA | < 0.0001
3 | GGAGACCUUACUAUUGAACCUACUACCUCA | 0.137 ± 0.013
4 | GGAGACCUAUGAAUACAAGCUACAACCUCA | 0.018 ± 0.0032
5 | GGAGACGAUACUAUACAACCUAUCUACCUCA | 0.17 ± 0.017
6 | GGAGACCUAUCUAUACAACCUACUUCCUCA | 0.0646 ± 0.012
7 | GGAGACCUAUCUAUACUACCUACUACGUCA | 0.0241 ± 0.0069
8 | GGAGACCUAUGAUAUCAAGGAACUACCUCA | < 0.0001
9 | GGAGACCUAUGAUAUCAACCUACUUACCUCA | 0.00342 ± 0.0024
10 | GGAGACCUAUGAUAUCUACCUACUACGUCA | < 0.0001
11 | GGAGACCAUACUUUACAAGCUACUACCUCA | 0.199 ± 0.017
12 | GGAGACCAUACUAAUCAACCUACUACCUCA | 0.17 ± 0.019
13 | GGAGACCUAUGAAUACAAGCUACUACCUGA | 0.017 ± 0.0038
14 | GGAGACCUAUCUAUACAACGUACUACGUCA | 0.00657 ± 0.0026
15 | GGAGACCUAUGUAUACAACGUAGUACCUCA | 0.0032 ± 0.0023
16 | GGAGACCUAUGAUUUCAACCUACAACCUCA | 0.00341 ± 0.0021
17 | GGAGACCUAUGAAUAUAACCUACUACCUCA | 0.0081 ± 0.0024
18 | GGAGACCUAUGUAUACAACCUACUACCCUCA | 0.0911 ± 0.011
19 | GGAGACCAAACUAUAGAACCUACUACCUCA | 0.13 ± 0.028
20 | GGAGACCUUACUAAACAACCUAGUACCUCA | 0.0259 ± 0.0068

Row | Sequence | pre-steady-state target cleavage rate
21 | GGAGACCUAUGAUAUGUUCCUAGUACCUGA | < 0.0001
22 | GGAGACCUAUGAUUACGACCUACUACCUCA | 0.00341 ± 0.003
23 | GGAGACCUAUGAAUACAACCUACUCCCUCA | 0.00391 ± 0.0022
24 | GGAGACCUAUGUAUUCAAGCUACUACCUCA | 0.109 ± 0.011
25 | GGAGAGGAUUCUAUACAACCUACAACCUCA | 0.0904 ± 0.012
26 | GGAGACGAUACUAAACAACCUACUAGCUCA | 0.111 ± 0.019
27 | GGAGACCUAACUAUACAAGCUUCUACCUCA | 0.0324 ± 0.01
28 | GGAGACCUUACUAAACAACCUACAACCUCA | 0.178 ± 0.025
29 | GGAGACCUAUCUAUUACAACCUACUACCUCA | 0.0546 ± 0.0098
30 | GGAGACGAUACUAAACAACCUACAACCUCA | 0.116 ± 0.013
31 | GGAGACCUAUGAUAUGUACCUACUACCCUCA | < 0.0001
32 | GGAGACCUAUGAAUACAACCUACUACCCCA | 0.00425 ± 0.0034
33 | GGAGACCUAUGAAGACAACCUACUACCUCA | 0.00824 ± 0.0032
34 | GGAGACCUAUGAUAUGUACCUUCAACCUCA | < 0.0001
35 | GGAGACCUAUGUAUACAACCUACUACGCUCA | 0.0944 ± 0.013
36 | GGAGACCUAUCUUUACAACGUACUACCUCA | 0.00834 ± 0.002
37 | GGAGACCUAUGUAUACAACGUACUACCUCA | 0.00969 ± 0.0018
38 | GGAGACCUUACUUUACAACCUACUACGUCA | 0.0613 ± 0.011
39 | GGAGACCUAUCUAUACAAUCUACUACCUCA | 0.093 ± 0.0085
40 | GGAGACCUUACUAUUCAAGCUACUACCUCA | 0.235 ± 0.013
